Common to all, as to conditions: mRNA level, 48 h; actives raise or lower the signal
Read-out in test [1]: Apoptosis regulator Bcl-2 (Homo sapiens) (UniProt P10415)
Kind of test: LTEA_HepaRG_BCL2: Life Technologies and Expression Analysis (LTEA) Assay for Bcl-2 gene using HepaRG (AID 2283475).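 Also: BCL2 transcript by TaqMan qRT-PCR normalised to ACTB GAPDH and POLR2A.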 The method in brief: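 Each chemical was tested in duplicate on HepaRG cultures held in serum-free induction medium for 48 h, highest concentration 100 uM with half-log dilutions. Transcript levels came from multiplexed qRT-PCR, normalised to housekeeping genes; activity was scored in either direction relative to DMSO.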

Read-out in test [2]: Bcl-2 (BID) gene, BID (gene 637)
The test is described as follows: LTEA_HepaRG_BID: Life Technologies and Expression Analysis (LTEA) Assay for Bcl-2 (BID) gene using HepaRG (AID 2283476). In short, it runs like this: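 Assay used HepaRG hepatic cells treated 48 h in serum-free medium with half-log dilutions from 100 uM. Endpoint: BID mRNA, qRT-PCR, normalized to ACTB/GAPDH/POLR2A.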

Read-out in the next test: Caspase-3 (Homo sapiens) (UniProt P42574)
Kind of test: LTEA_HepaRG_CASP3: Life Technologies and Expression Analysis (LTEA) Assay for cysteine-aspartic acid protease (CASP3) using HepaRG (AID 2283477). The method in brief:
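Differentiated HepaRG cells, plated 48 h, were treated in duplicate in serum-free induction medium for 48 h with eight half-log concentrations up to 100 uM in 0.5% DMSO. CASP3 mRNA measured by qRT-PCR, normalized to ACTB, GAPDH, POLR2A.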

Read-out in test [3]: cysteine-aspartic acid protease (CASP8), CASP8 (gene 841)
The test is described as follows: LTEA_HepaRG_CASP8: Life Technologies and Expression Analysis (LTEA) Assay for cysteine-aspartic acid protease (CASP8) using HepaRG (AID 2283480). The method in brief: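 Concentration-response in duplicate up to 100 uM (half-log steps, 0.5% DMSO) on differentiated HepaRG cultures for 48 h. Expression change of CASP8 mRNA is determined by TaqMan qRT-PCR with housekeeping-gene normalization.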

Read-out in test [4]: DNA damage-inducible transcript 3 (DDIT3), DDIT3 (gene 1649)
Kind of test: LTEA_HepaRG_DDIT3: Life Technologies and Expression Analysis (LTEA) Assay for DNA damage-inducible transcript 3 (DDIT3) using HepaRG (AID 2283488). The method in brief:
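Eight-point concentration-response (100 uM highest, half-log dilutions) in HepaRG, 48 h, duplicate wells. Endpoint: qRT-PCR mRNA, normalized (ACTB, GAPDH, POLR2A), bidirectional fitting with DMSO as baseline.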

Read-out in test [5]: Pro-epidermal growth factor (Homo sapiens) (UniProt P01133)
Kind of test: LTEA_HepaRG_EGF: Life Technologies and Expression Analysis (LTEA) Assay for Epidermal growth factor (EGF) using HepaRG (AID 2283489). The method in brief:
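HepaRG cells (~100,000/well, 48 h pre-culture) exposed in duplicate for 48 h in serum-free induction medium to 8 half-log concentrations up to 100 uM in 0.5% DMSO. EGF mRNA by qRT-PCR, normalized to ACTB/GAPDH/POLR2A; bidirectional fit versus DMSO.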

Read-out in test [6]: Early growth response protein 1 (EGR1) transcription factor, EGR1 (gene 1958)
Kind of test: LTEA_HepaRG_EGR1: Life Technologies and Expression Analysis (LTEA) Assay for Early growth response protein 1 (EGR1) transcription factor using HepaRG (AID 2283490). The method in brief:
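EGR1 expression change in human HepaRG after 48 h chemical exposure, assessed by housekeeping-normalized qRT-PCR; concentration-response up to 100 uM, fitted in both directions against DMSO controls.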

Read-out in test [7]: Ezrin (EZR), EZR (gene 7430)
Kind of test: LTEA_HepaRG_EZR: Life Technologies and Expression Analysis (LTEA) Assay for Ezrin (EZR) using HepaRG (AID 2283491). In short, it runs like this: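 Gain or loss of EZR mRNA is scored relative to 0.5% DMSO in human HepaRG cultures treated 48 h with test chemicals in duplicate, eight half-log concentrations from 100 uM.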

Read-out in test [8]: Fatty Acid-Binding Protein 1 (FABP1), FABP1 (gene 2168)
Kind of test: LTEA_HepaRG_FABP1: Life Technologies and Expression Analysis (LTEA) Assay for Fatty Acid-Binding Protein 1 (FABP1) using HepaRG (AID 2283494). The method in brief:
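Values reflect bidirectional concentration-response fitting of FABP1 mRNA change against 0.5% DMSO controls. Human HepaRG cultures received eight half-log doses (top 100 uM) for 48 h; expression quantified by TaqMan qRT-PCR with housekeeping-gene normalization.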

Read-out in test [9]: Glutathione S-Transferase (GSTA2), GSTA2 (gene 2939)
Kind of test: LTEA_HepaRG_GSTA2: Life Technologies and Expression Analysis (LTEA) Assay for Glutathione S-Transferase (GSTA2) using HepaRG (AID 2283497). The method in brief: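 Oxidative-stress marker GSTA2 is quantified by TaqMan qRT-PCR in HepaRG cultures treated 48 h across an eight-point range to 100 uM. Expression is normalized to endogenous controls and compared with 0.5% DMSO vehicle.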

Read-out in test [10]: Cytochrome P450 (CYP24A1), CYP24A1 (gene 1591)
The test is described as follows: LTEA_HepaRG_CYP24A1: Life Technologies and Expression Analysis (LTEA) Assay for Cytochrome P450 (CYP24A1) using HepaRG (AID 2283478). In short, it runs like this: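 HepaRG cells plated 48 h, then exposed in duplicate in serum-free induction medium for 48 h to 8-point half-log series from 100 uM in 0.5% DMSO. CYP24A1 mRNA by Fluidigm qRT-PCR, normalized to ACTB, GAPDH, POLR2A; bidirectional fit versus DMSO.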

Read-out in test [11]: Cytochrome P450 (CYP1A2), CYP1A2 (gene 1544)
The test is described as follows: LTEA_HepaRG_CYP1A2: Life Technologies and Expression Analysis (LTEA) Assay for Cytochrome P450 (CYP1A2) using HepaRG (AID 2283479). In short, it runs like this: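 Differentiated human HepaRG cells in serum-free induction medium exposed 48 hours in duplicate to 8 half-log concentrations from 100 uM, 0.5% DMSO. CYP1A2 mRNA quantified by qRT-PCR, normalized to ACTB, GAPDH and POLR2A; bidirectional fitting versus DMSO.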

Read-out in test [12]: Cytochrome P450 2C19 (Homo sapiens) (UniProt P33261)
The test is described as follows: LTEA_HepaRG_CYP2C19: Life Technologies and Expression Analysis (LTEA) Assay for CYP2C19 using HepaRG (AID 2283482). In short, it runs like this:
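Differentiated HepaRG cells in serum-free induction medium exposed 48 h in duplicate, 8 concentrations from 100 uM by half-log steps in 0.5% DMSO. CYP2C19 mRNA measured by TaqMan qRT-PCR, normalized to ACTB, GAPDH, POLR2A. Bidirectional fit versus DMSO.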

Read-out in a further test: CYP2C8 (gene 1558)
Kind of test: LTEA_HepaRG_CYP2C8: Life Technologies and Expression Analysis (LTEA) Assay for CYP2C8 using HepaRG (AID 2283483). In short, it runs like this: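 This is a transcriptional endpoint in HepaRG cultures: 48 h exposure, highest concentration 100 uM. CYP2C8 mRNA is quantified by TaqMan qRT-PCR.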

Read-out in a further test: CYP2E1 (gene 1571)
The test is described as follows: LTEA_HepaRG_CYP2E1: Life Technologies and Expression Analysis (LTEA) Assay for CYP2E1 using HepaRG (AID 2283485). The method in brief: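 Assay uses 48 h exposure of HepaRG hepatic cells, eight concentrations to 100 uM. Expression of CYP2E1 is quantified by TaqMan qRT-PCR with ACTB, GAPDH and POLR2A normalization; curves fitted in both directions relative to vehicle.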

Read-out in test [13]: Cytochrome P450 4A22 (Homo sapiens) (UniProt Q5TCH4)
Kind of test: LTEA_HepaRG_CYP4A22: Life Technologies and Expression Analysis (LTEA) Assay for Cytochrome P450 4A22 (CYP4A22) using HepaRG (AID 2283495). The method in brief: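 Differentiated HepaRG cells in serum-free induction medium exposed 48 h in duplicate to eight half-log concentrations up to 100 uM in 0.5% DMSO. CYP4A22 mRNA quantified by TaqMan qRT-PCR, normalized to ACTB, GAPDH and POLR2A; bidirectional fit versus DMSO.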

Read-out in test [14]: Cytochrome P450 7A1 (Homo sapiens) (UniProt P22680)
The test is described as follows: LTEA_HepaRG_CYP7A1: Life Technologies and Expression Analysis (LTEA) Assay for Cytochrome P450 7A1 (CYP7A1) using HepaRG (AID 2283496). The method in brief: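 Using 0.5% DMSO as vehicle and baseline, chemicals were tested in duplicate over an 8-point range from 100 uM on HepaRG cells for 48 h; qRT-PCR signals were normalised to ACTB, GAPDH and POLR2A.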

Read-out in a further test: CYP2C9 (gene 1559)
The test is described as follows: LTEA_HepaRG_CYP2C9: Life Technologies and Expression Analysis (LTEA) Assay for CYP2C9 using HepaRG (AID 2283484). In short, it runs like this:
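Eight-point concentration-response (highest 100 uM, half-log dilutions) in HepaRG cells for 48 h; CYP2C9 expression by qRT-PCR normalized to ACTB, GAPDH, POLR2A. Bidirectional fit, DMSO baseline.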

Read-out in a further test: CYP3A5 (gene 1577)
Kind of test: LTEA_HepaRG_CYP3A5: Life Technologies and Expression Analysis (LTEA) Assay for CYP3A5 using HepaRG (AID 2283493). In short, it runs like this:
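Readout was CYP3A5 mRNA by qRT-PCR. HepaRG cultures were exposed for 48 h in serum-free induction medium to chemicals at up to 100 uM, and responses were fitted in both directions relative to DMSO vehicle.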

Read-out in test [15]: Cytochrome P450 3A4 (Homo sapiens) (UniProt P08684)
Kind of test: LTEA_HepaRG_CYP3A4: Life Technologies and Expression Analysis (LTEA) Assay for CYP3A4 using HepaRG (AID 2283487). In short, it runs like this: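 In a human hepatic line (HepaRG), duplicate wells were treated 48 h with up to 100 uM chemical in half-log dilutions. Endpoint: CYP3A4 mRNA induction or loss relative to 0.5% DMSO vehicle, by qRT-PCR.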

From PubChem BioAssay (EPA / NIEHS) come the findings set out here.

The structures appear in SMILES notation. Activity calls are given as the source filed them. The calls were made as follows: active = hit-call score of the fitted dose curve at least 0.9, where 1 is the maximum; inactive = score below 0.9.

Chain of Apoptosis regulator Bcl-2 (Homo sapiens) (P10415 whole entry, looked up): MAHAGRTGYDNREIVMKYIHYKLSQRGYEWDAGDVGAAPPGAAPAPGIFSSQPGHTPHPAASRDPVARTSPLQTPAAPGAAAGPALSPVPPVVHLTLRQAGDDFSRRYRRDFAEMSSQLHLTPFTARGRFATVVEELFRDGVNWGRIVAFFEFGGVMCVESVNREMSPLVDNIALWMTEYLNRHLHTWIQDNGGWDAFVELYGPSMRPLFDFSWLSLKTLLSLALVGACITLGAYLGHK
Chain of Caspase-3 (Homo sapiens) (P42574 whole entry, looked up): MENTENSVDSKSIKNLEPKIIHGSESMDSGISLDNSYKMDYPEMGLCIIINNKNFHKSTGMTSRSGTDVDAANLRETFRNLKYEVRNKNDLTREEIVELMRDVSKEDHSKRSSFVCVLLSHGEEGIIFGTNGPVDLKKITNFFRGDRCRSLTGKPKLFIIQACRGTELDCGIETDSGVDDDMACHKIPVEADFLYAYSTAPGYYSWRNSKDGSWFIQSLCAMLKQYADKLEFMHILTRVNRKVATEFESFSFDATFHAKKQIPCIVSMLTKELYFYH
Chain of Cytochrome P450 2C19 (Homo sapiens) (P33261 whole entry, looked up): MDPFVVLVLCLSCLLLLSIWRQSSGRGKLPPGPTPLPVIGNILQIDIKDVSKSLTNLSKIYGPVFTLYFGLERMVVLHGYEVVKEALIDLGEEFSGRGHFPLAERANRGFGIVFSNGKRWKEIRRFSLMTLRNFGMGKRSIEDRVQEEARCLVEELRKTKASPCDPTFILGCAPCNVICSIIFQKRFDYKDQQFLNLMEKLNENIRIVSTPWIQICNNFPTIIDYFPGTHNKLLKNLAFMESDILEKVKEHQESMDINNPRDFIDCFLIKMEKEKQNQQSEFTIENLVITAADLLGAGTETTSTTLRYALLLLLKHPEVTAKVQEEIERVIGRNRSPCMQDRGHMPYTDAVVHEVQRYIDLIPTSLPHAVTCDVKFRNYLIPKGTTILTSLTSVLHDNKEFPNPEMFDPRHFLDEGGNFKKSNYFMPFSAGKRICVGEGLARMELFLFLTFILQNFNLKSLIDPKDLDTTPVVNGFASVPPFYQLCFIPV
Chain of Cytochrome P450 3A4 (Homo sapiens) (P08684 whole entry, looked up): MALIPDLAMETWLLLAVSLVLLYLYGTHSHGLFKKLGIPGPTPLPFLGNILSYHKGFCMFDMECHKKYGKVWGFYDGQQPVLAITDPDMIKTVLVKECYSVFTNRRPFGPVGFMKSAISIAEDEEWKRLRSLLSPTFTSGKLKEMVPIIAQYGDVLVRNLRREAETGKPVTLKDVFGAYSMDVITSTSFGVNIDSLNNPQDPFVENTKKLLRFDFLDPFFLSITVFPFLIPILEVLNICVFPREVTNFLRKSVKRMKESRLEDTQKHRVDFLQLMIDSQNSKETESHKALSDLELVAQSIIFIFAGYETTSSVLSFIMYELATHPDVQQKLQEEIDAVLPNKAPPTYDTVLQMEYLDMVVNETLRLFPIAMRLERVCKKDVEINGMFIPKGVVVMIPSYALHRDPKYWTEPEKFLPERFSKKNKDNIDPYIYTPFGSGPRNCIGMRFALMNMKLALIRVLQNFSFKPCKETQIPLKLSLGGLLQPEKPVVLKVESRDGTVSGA

A word on the AC50: it is the concentration at which the activity in the assay is half-maximal. As for `O=C(c1ccccc1)c1ccccc1`, the result (in test [1]; in [2]; in the test with Caspase-3 (Homo sapiens); in test [3]; in [4]; in test [5]) was inactive. In addition, the molecule was called inactive in test [6], in test [7] and in test [9]. The AC50 in test [8] was 0.851 µM (active).
In the case of `N=C(N)c1ccc(OCCCCCOc2ccc(C(=N)N)cc2)cc1`, the AC50 in [1] is 73.6 µM (active); in [2], 68.3 µM (active); in the test with Caspase-3 (Homo sapiens), 69.8 µM (active); in [11], 5.43 µM (active); in [3] it was 30.1 µM (active); in test [12], 6.53 µM (active). Further, the AC50 in the test with CYP2C8 (gene 1558) was 3.73 µM (active); in the test with CYP2E1 (gene 1571), 6.51 µM (active); in test [4], 3.45 µM (active); in test [5], 22.2 µM (active); in [6] it was 27.1 µM (active); in test [8], 4.05 µM (active). The results for the AC50 in test [13], in [14] and in [9] were 3.87 µM (active), 6.66 µM (active) and 7.03 µM (active), respectively. Further, the molecule was classed as inactive in test [10] and in test [7].
On to `O=C(CCCN1CCC(O)(c2ccc(Cl)cc2)CC1)c1ccc(F)cc1`, for which the AC50 in test [1] is 81.3 µM (active); in [11] it was 82.6 µM (active); in the test with CYP2C9 (gene 1559), 77.8 µM (active); with CYP2E1 (gene 1571), 66.2 µM (active); in test [4], 73.9 µM (active); in [6], 94.4 µM (active). The AC50 was 93.2 µM (active) in test [8], 64 µM (active) in [13], 82 µM (active) in test [14] and 78 µM (active) in test [9]. Moreover, the outcome (in test [2]; with Caspase-3 (Homo sapiens); in test [10]; in [3]; with CYP2C8 (gene 1558); in test [5]) was inactive. The outcome (in [7]; in the test with CYP3A5 (gene 1577)) was inactive.
`CCCCCCCCCCCCCCC`: the result (in test [1]; in test [2]; in the test with Caspase-3 (Homo sapiens); in test [10]; in [11]; in [3]) was inactive. Further, the call (in the test with CYP2C8 (gene 1558); with CYP2C9 (gene 1559); in test [4]; in test [5]; in [6]; in [7]) was inactive. Besides, the result (with CYP3A5 (gene 1577); in [8]; in test [13]; in [14]; in [9]) was inactive. Besides, the AC50 in [12] was 17.3 µM (active); in the test with CYP2E1 (gene 1571), 1.94 µM (active); in test [15], 8.75 µM (active).
